# Results with a measured potency or affinity are listed apart. Calls of active or inactive are those of the source.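 Rule for the calls: active = growth signal falls, with fitted half-maximal dose at most ten times the top valid dose; inconclusive = flat curve with a partial drop, or a poorly fitting curve; inactive = the rest, including compounds that raise signal.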
# Assay: single-agent toxicity toward C. albicans – CaCi-2 strain, no fluconazole, dry powder, set 4, counter-screen for reversing antifungal drug resistance, dose response (AID 488932)
# Settings: C. albicans CaCi-2 (fluconazole-resistant clinical isolate) growth, Alamar Blue, 48 h; series mostly up to 26 µM; activity change, negative = inhibition: at the top concentration
Compound,outcome,"activity change, negative = inhibition"
O=C(c1ccc(Cl)cc1)N1CCN(c2ccccn2)CC1,inactive,
O=C(Nc1ccc(C(F)(F)F)cc1)N1CCN(c2ccnc3cc(Cl)ccc23)CC1,,4.41% (inactive)
COc1cccc2c(N3CCN(C(=O)c4ccc(Cl)cc4)CC3)cc(C)nc12,,60.5% (inactive)
